Source: PubChem BioAssay (National Center for Advancing Translational Sciences (NCATS))
Integrin act MD – activators of alpha7 integrin expression for muscular dystrophy; alpha7betagal myoblasts, beta-gal FDG fluorescence, 48 h; Potency, µM (doses to about 38.3 µM), usual class: activators; hit rate 0.064% among 350,000; note: nearly all actives have a fitted effect of over 60% in size
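alpha7betagal+/- myoblasts (passage 13, 250/well) treated 48 h at 37C with compounds at 1:260 dilution of DMSO stock. Lysed, then beta-galactosidase activity read as FDG fluorescence (ex 480/em 540) after 30 min, with pre-read for autofluorescence.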
ClpP mod – qHTS Assay for Activators of ClpP | Potency, µM (series often up to 57.5 µM) | hit rate 1.9% among 340,000 | purified B. subtilis ClpP, FRET peptide cleavage, 20 min | AID 651965, 2013; active = well fitted falling curve with a large enough effect; inconclusive = small, poorly fitted or top-dose-only effect; inactive = no such curve, though single readings can be large or run the other way; note: the source files actives as falling curves though it sought activators and does not explain the sign; nearly all actives have a fitted effect of over 65% in size
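Buffer: 100 mM Tris/HCl pH8, 100 mM KCl, 0.05% low protease BSA, 2.5% glycerol, 0.01% Tween-20. ClpP 10 microg/mL final; 20 min RT; delta FRET normalized to ADEP and DMSO controls.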
p53 reactivation – mutant p53 re-activation in reporter cells. H1299 p53-A138V BP100-luciferase reporter, luminescence, 24 h. Potency, µM (titrated, usually from 92.2 µM), hits mostly activators. hit rate 0.063% among 320,000. AID 504706; note: nearly all actives have a fitted effect of over 45% in size
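H1299 (p53-null), stable ts p53-A138V + BP100-Luc; 1000 cells/well, Opti-MEM/10% FBS; cpd 4 pt, 1:5; 24 h, 37 deg C, 5% CO2; detection reagent 10 min RT; luminescence.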
Eya2 inh – blocks the phosphatase activity of human Eya2 | O00167 | recombinant Eya2, OMFP fluorescence dephosphorylation (OMFP is methylfluorescein phosphate) | Potency, µM (series often up to 76.9 µM), most hits filed as inhibitors | hit rate 0.006% among 330,000
Target sequence (O00167 whole entry, looked up): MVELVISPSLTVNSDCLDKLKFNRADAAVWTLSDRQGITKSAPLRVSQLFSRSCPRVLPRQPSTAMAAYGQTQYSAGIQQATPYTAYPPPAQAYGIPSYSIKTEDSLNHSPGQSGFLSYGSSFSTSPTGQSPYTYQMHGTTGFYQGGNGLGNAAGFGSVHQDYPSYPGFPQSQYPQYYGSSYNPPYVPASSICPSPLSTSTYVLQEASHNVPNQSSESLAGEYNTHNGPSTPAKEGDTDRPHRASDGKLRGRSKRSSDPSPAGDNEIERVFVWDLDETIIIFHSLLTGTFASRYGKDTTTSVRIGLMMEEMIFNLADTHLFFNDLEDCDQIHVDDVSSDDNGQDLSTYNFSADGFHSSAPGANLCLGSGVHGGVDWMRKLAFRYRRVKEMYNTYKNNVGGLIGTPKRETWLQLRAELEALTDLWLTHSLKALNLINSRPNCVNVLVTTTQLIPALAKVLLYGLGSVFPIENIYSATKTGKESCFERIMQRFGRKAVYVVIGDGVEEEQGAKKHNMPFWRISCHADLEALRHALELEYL
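Eya2 protein (added as 0.2 uM solution) was preincubated with compound for 10 min at ambient temperature in 50 mM HEPES pH 7.5, 50 mM NaCl, 5 uM MgCl2, 0.05% BSA, 1 mM DTT. OMFP (added at 50 uM) then reacted 10 min; fluorescence read at 485/525 nm.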
MmCpn inh – M. maripaludis TRiC chaperonin inhibition; AID 504842; Potency, µM (series often up to 76.9 µM), most hits filed as inhibitors; purified Mm-Cpn ATPase, ADP Transcreener TR-FRET; hit rate 0.031% among 330,000; note: nearly all actives have a fitted effect of over 80% in size
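25 nM Mm-CPN + cpd, 10 min 37°C; + 10 uM ATP, 30 min 37°C; buffer 30 mM Tris pH 7.4, 100 mM KCl, 5 mM MgCl2, 1 mM DTT; Transcreener ADP HTRF detection 30 min RT.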
USP2a block – blocks human ubiquitin-specific protease USP2a | Potency, µM (titrated, usually from 38.3 µM), actives largely listed as inhibitors | hit rate 0.01% among 330,000 | USP2 core, Ub-CHOP2 coupled fluorogenic reporter, 485/531 | O75604
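Deubiquitinase activity read as fluorescence (485/531 nm) after Ub-CHOP2 cleavage activates the enterokinase reporter on its substrate; USP2 core 10nM, Ub-CHOP2 and substrate 25nM each, 30min compound preincubation then 60min RT; data normalized to NEM, curves fitted.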
A number is an active result; n = inactive; u = inconclusive; x = no result given. Only a selection was taken, and hits are over-represented in it overall. Unless noted, calls come from the whole dose curve; as a rule, active = well fitted curve in the direction sought with a large enough effect; inconclusive = small, poorly fitted or top-dose-only effect, or another doubt; inactive = no such curve, though single readings can be large; an effect the other way counts as inactive or inconclusive.

SMILES	Integrin act MD	ClpP mod	p53 reactivation	Eya2 inh	MmCpn inh	USP2a block
Cc1ccc(C)c(Cc2c(C)nc3c(C(=O)N4CCOCC4)cnn3c2C)c1	n	28.2µM	n	n	n	n
CN1CCc2cc3c(c4c2[C@H]1[C@H](O)c1ccccc1-4)OCO3	n	n	n	n	n	n
CC(C)CNS(=O)(=O)c1ccc(CCC(=O)N2CCN(c3ccc(F)cc3)CC2)cc1	n	n	n	n	n	n
Cc1cc(C)n2c(Nc3ccccc3)c(-c3ccc(C)o3)nc2n1	x	n	x	x	x	x
CCCCN(C)C(=O)C1CCCN(c2ncnc3onc(-c4ccc(F)cc4)c23)C1 (centres undefined)	x	n	x	x	x	x
O=C1c2ccccc2NC(c2cc(Br)c3c(c2)OCO3)N1Cc1ccco1 (centres undefined)	x	n	x	x	x	x
O=C(Nc1nnc(-c2ccccc2)s1)C1CCCN(C(=O)c2ccoc2)C1 (centres undefined)	x	n	x	x	x	x
C/C=C(/C)C(=O)OC1c2c(ccc3ccc(=O)oc23)OC(C)(C)C1OC(C)=O (centres undefined)	n	16µM	n	n	n	n
CCc1ccc(C2c3c(oc4ccc(F)cc4c3=O)C(=O)N2CCc2ccc(OC)cc2)cc1 (centres undefined)	x	n	x	x	x	x
COc1cccc(Oc2c(C)oc3c(CN4CCCCC4)c(O)ccc3c2=O)c1	n	n	n	n	n	n
CCOc1ccc(NC(=O)CC2C(=O)N(c3ccccc3)C(=O)N2Cc2ccco2)cc1 (centres undefined)	n	25µM	n	n	n	n
COC(=O)C1SCC2C(=O)N(Cc3ccc(F)cc3)CC(=O)N21 (centres undefined)	8.91µM	n	n	n	n	n
COc1ccc(/C=N/N=C/c2ccc(OC)cc2)cc1	n	n	n	n	n	n
CN(C)c1ccc(/C=C/c2ccnc3c(N)cccc23)cc1	x	n	x	x	x	x
COc1ccc(C(=O)N/N=C/c2sc3ccccc3c2O)cc1	n	n	u	n	n	n
Cc1c(C)n(CC(O)CN2CCCCC2)c2ccccc12 (centres undefined)	n	32µM	n	n	n	n
Cc1nc2nc(COc3ccccc3)nn2c(C)c1Cl	n	14.1µM	n	n	n	n
O=[N+]([O-])c1cc(/C=N/N2CCCCC2)ccc1Cl	n	x	u	n	n	n
Cc1cc(C)cc(Oc2coc3c(CN(C)C)c(O)ccc3c2=O)c1	n	n	n	n	n	n
COc1cc(C(=O)Nc2cccc(OCc3cc(=O)n4c(C)csc4n3)c2)cc(OC)c1OC	x	n	x	x	x	x
O=[N+]([O-])c1ccccc1/C=C/c1ccnc2ccccc12	x	n	x	x	x	x
CCCCNCCOCCOc1ccc(F)cc1	n	3.2µM	n	n	n	n
CCOC(=O)c1cnn2c1[nH]c(=O)c1ccccc12	n	3.5µM	n	n	n	n
C#CCn1c(=NC(=O)CN2C(=O)CCC2=O)sc2cc(S(N)(=O)=O)ccc21	n	n	n	n	n	n
CC(=O)N1N=C(c2ccc(Br)cc2)OC12CCCC2	n	n	n	n	n	n
SMILES	Integrin act MD	ClpP mod	p53 reactivation	Eya2 inh	MmCpn inh	USP2a block
CSCCC(NC(=O)c1occc1C)C(=O)O (centres undefined)	n	25.1µM	n	n	n	n
CCc1cc2c(=O)c(-c3cscn3)coc2c(CN(C)C)c1O	n	15.8µM	n	n	n	n
CC(=O)Nc1nonc1-c1nnc(SCC(=O)Nc2ccc(C)cc2)n1-c1ccccc1	x	n	x	x	x	x
Cc1cc(CN(C)C)c(O)c(C2(C)CCCCC2)c1	n	22µM	n	n	n	n
CCCCn1nc(C(=O)N(C)CC(=O)Nc2cccc(F)c2)c2ccccc2c1=O	n	n	n	n	n	n
FC(F)(F)c1nc2ccccc2n2c(-c3ccc(Cl)cc3)nnc12	n	13µM	n	n	n	n
CCOC(=O)N1CCN(CC(=O)Nc2c(C(=O)OC)[nH]c3ccccc23)CC1	n	n	n	n	n	n
